For 4 sequences, binding signal results are on record in PMC7862700, “An all-to-all approach to the identification of sequence-specific readers for epigenetic DNA modifications on cytosine”.

Holding throughout (test): DAPPL (digital affinity profiling via proximity ligation, sequencing); 10 mM Tris-HCl pH 7.5, 50 mM NaCl, 1 mM DTT, 4% glycerol, room temperature, 30 min; GST-TFs on glutathione beads, 16-mer random dsDNA library, 0.1% formaldehyde crosslink after washing; high values mean tight binding
Holding throughout (conditions): protein: recombinant; tags: N-terminal GST; dsDNA, one strand shown

The target of one assay is SPIB (Homo sapiens, UniProt Q01892 1-262). The essentials:
(§1)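 Binding signal is given per hexamer as its read frequency for a factor divided by its frequency in the tag-only sample. GST-fused human transcription factors were expressed in yeast, captured on glutathione beads, barcoded with DNA and pooled with that sample, then incubated with 200 nmole of a 16-mer random double-stranded DNA library in Tris/NaCl/DTT/glycerol buffer for 30 min at room temperature. The pools were then washed, crosslinked, proximity-ligated, amplified by PCR and sequenced on an Illumina NextSeq500.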

The target in the next assay is T1, SPIC (Homo sapiens, UniProt Q8N5J4 1-248).
T1 sequence: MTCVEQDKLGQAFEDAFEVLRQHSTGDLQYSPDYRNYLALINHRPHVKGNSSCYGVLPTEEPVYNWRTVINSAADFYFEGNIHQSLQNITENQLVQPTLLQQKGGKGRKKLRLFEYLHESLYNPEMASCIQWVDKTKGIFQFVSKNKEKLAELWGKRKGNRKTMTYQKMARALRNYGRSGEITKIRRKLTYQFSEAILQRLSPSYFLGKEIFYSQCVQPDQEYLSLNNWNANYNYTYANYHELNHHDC
In short, it runs like this: as §1

A further assay has as its target T2, ELK4 (Homo sapiens, UniProt P28324-2 1-405).
T2 sequence: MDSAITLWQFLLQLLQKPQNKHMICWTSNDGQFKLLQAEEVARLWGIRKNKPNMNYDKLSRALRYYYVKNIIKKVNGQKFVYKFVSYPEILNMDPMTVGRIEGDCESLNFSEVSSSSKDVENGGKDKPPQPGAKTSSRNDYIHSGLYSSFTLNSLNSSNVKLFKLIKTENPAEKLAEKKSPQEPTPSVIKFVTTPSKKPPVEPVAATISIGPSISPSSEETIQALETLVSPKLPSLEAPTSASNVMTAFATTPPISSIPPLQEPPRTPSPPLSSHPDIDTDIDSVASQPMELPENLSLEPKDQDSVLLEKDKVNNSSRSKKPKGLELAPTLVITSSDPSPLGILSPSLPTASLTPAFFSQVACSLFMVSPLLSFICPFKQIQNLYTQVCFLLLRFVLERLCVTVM
In short, it runs like this:
as §1

For the next assay, the target named is ETV1 (Homo sapiens, UniProt P50549 1-477). In short, it runs like this: as §1
In a further assay the target is T3, SPDEF (Homo sapiens, UniProt O95238 1-335).
T3 sequence: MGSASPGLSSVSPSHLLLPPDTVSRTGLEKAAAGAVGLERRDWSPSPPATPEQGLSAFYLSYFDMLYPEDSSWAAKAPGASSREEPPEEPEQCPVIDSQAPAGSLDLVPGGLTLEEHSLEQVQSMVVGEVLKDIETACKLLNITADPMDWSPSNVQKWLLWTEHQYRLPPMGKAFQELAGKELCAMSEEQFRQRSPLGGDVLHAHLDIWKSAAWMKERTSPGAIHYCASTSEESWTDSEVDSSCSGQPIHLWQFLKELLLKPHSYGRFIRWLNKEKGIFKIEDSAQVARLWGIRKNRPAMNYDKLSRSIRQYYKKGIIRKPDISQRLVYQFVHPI
In short, it runs like this:
as §1

The next assay concerns the target T4, ELF5 (Homo sapiens, UniProt Q9UKW6-2 1-255).
T4 sequence: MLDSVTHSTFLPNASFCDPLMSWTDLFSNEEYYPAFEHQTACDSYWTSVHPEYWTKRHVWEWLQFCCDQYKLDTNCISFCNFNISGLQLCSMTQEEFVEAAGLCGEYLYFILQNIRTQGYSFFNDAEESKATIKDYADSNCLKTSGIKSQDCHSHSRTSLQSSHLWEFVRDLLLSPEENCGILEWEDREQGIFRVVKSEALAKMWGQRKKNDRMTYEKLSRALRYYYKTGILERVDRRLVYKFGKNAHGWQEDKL
The essentials:
as §1

For a further assay, the target named is T5, GABPA (Homo sapiens, UniProt Q06546 1-454).
T5 sequence: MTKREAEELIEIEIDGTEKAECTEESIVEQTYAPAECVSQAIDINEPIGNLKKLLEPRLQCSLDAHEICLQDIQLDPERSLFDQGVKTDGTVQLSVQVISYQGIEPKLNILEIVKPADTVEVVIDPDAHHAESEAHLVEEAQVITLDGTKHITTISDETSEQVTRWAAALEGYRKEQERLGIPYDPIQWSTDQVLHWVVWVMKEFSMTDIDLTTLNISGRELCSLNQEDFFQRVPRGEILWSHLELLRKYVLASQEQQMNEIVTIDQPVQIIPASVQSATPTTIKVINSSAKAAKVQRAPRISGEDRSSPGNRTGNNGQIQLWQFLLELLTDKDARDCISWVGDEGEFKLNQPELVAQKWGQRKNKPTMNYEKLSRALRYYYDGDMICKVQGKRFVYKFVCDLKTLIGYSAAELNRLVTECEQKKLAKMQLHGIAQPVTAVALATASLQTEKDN
The essentials:
as §1

The target of another assay is T6, ERG (Homo sapiens, UniProt P11308 1-479).
T6 sequence: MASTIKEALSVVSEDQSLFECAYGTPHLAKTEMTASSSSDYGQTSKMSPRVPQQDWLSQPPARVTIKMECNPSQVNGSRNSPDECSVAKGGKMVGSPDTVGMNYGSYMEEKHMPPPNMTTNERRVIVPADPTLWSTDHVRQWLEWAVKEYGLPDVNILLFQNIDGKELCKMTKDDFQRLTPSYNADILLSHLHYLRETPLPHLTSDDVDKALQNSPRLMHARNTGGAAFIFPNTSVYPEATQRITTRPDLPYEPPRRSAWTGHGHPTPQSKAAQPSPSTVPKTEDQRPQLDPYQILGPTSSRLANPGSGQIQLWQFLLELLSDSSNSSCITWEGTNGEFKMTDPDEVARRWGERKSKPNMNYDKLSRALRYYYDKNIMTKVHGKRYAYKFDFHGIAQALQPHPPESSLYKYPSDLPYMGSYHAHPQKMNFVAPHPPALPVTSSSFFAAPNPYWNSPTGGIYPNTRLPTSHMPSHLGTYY
In short, it runs like this:
as §1

A further assay has as its target T7, ETS2 (Homo sapiens, UniProt P15036 1-469).
T7 sequence: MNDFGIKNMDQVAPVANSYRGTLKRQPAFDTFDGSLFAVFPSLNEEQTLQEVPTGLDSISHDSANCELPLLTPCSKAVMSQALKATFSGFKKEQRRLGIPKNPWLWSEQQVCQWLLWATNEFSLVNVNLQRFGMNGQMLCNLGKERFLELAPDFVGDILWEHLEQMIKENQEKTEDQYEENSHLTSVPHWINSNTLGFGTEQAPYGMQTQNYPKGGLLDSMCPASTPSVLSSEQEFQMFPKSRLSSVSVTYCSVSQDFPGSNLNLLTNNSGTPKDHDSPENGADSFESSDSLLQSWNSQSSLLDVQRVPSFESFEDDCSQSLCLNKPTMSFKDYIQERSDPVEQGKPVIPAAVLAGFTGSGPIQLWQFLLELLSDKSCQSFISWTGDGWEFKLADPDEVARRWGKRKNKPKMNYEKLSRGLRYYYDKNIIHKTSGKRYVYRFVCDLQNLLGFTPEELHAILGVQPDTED
In short, it runs like this:
as §1

Another assay has as its target SPI1 (Homo sapiens, UniProt P17947 1-270). The essentials:
as §1

The next assay addresses T8, ELF3 (Homo sapiens, UniProt P78545 1-371).
T8 sequence: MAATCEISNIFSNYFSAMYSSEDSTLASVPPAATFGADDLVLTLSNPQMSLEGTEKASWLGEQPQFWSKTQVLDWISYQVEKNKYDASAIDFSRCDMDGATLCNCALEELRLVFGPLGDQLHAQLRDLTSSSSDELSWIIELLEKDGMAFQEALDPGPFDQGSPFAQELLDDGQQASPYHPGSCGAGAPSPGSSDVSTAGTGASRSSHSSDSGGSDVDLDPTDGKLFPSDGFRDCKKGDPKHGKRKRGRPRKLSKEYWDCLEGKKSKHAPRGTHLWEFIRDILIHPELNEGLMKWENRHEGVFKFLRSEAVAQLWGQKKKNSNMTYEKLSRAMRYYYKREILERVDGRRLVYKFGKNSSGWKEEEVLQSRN
The essentials: as §1

The target of a further assay is T9, ETV3 (Homo sapiens, UniProt P41162-2 1-143).
T9 sequence: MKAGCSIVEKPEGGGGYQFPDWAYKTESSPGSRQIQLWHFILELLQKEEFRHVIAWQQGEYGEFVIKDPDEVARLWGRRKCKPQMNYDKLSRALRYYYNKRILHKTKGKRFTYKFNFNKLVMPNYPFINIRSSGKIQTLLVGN
In short, it runs like this:
as §1

ETV1, sequence (P50549 whole entry): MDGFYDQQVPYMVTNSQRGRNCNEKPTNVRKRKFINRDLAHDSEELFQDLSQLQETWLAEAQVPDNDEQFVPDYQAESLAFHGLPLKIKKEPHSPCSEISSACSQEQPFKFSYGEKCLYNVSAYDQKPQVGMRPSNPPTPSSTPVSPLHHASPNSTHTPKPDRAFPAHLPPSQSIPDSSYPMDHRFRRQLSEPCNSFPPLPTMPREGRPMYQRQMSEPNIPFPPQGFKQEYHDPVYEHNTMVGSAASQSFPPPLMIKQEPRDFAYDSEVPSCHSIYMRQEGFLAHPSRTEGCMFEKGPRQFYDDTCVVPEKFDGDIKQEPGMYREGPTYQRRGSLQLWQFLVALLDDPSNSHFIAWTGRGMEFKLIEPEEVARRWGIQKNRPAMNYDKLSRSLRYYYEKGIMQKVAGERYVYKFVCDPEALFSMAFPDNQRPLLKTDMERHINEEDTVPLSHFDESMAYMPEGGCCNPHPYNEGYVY
SPIB, sequence (Q01892 whole entry, the tested form may be a part): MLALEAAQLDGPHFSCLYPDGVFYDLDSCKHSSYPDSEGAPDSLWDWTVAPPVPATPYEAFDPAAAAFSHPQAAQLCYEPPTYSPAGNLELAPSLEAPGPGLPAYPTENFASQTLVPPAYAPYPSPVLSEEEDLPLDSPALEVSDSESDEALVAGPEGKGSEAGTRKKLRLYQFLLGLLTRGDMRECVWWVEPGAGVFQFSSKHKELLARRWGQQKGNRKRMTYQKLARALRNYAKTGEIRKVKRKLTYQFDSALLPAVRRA

For GTGATG, the binding signal with SPIB was 1.04 fold enrichment (6-mer frequency, TF over GST control); in the assay with SPIC, 1.01 fold enrichment (6-mer frequency, TF over GST control); in the assay with ELK4 it was 1.18 fold enrichment (6-mer frequency, TF over GST control); with ETV1 it was 1.03 fold enrichment (6-mer frequency, TF over GST control).

Turning to CGGGTT, the binding signal is 1 fold enrichment (6-mer frequency, TF over GST control) in the assay with SPIC; 1.09 fold enrichment (6-mer frequency, TF over GST control) with SPDEF; 1.02 fold enrichment (6-mer frequency, TF over GST control) with ELF5.

CGTCAT: the binding signal is 1.03 fold enrichment (6-mer frequency, TF over GST control) with GABPA; 1.02 fold enrichment (6-mer frequency, TF over GST control) in the assay with ERG; 1.05 fold enrichment (6-mer frequency, TF over GST control) in the assay with SPIC; 1.09 fold enrichment (6-mer frequency, TF over GST control) with ELK4; 1.09 fold enrichment (6-mer frequency, TF over GST control) with ETV1; 1.03 fold enrichment (6-mer frequency, TF over GST control) with ETS2.

In the case of ATGAGG, the binding signal is 1.03 fold enrichment (6-mer frequency, TF over GST control) with GABPA; 1.4 fold enrichment (6-mer frequency, TF over GST control) in the assay with SPI1; 1.06 fold enrichment (6-mer frequency, TF over GST control) with SPIC; 1.17 fold enrichment (6-mer frequency, TF over GST control) in the assay with ELF3; 1.01 fold enrichment (6-mer frequency, TF over GST control) with ETV1; 1.11 fold enrichment (6-mer frequency, TF over GST control) with ELF5. In addition, the binding signal in the assay with ETV3 is 1.01 fold enrichment (6-mer frequency, TF over GST control).
